# Measured values published in PubChem BioAssay AID652105 (National Center for Advancing Translational Sciences (NCATS), 2013).
# In all, about 330,000 compounds went through this assay and about 4,100 (1.2%) were called active. Another 2% or so got no clear call; they are omitted. The entries come from a sample that favours actives as a whole. A number with no mark means an inactive call. The calls were made as follows: active = max response of -50% or lower; inconclusive = between -30% and -50%; inactive = -30% or higher.
# Molecular target: Phosphatidylinositol 5-phosphate 4-kinase type-2 alpha (Homo sapiens) (UniProt P48426)
# Assay: qHTS for Inhibitors of phosphatidylinositol 5-phosphate 4-kinase (PI5P4K); also: value at the top dose of about 77 µM
# Settings: PI5P4Kalpha enzyme, ADP-Glo luminescence, 60 min; active compounds read low
# Summary of the method: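 Luminescence from ADP-Glo served as readout of PI5P4Kalpha activity in a qHTS format. Reaction: enzyme, substrate, compound, ATP at 5 microM final, 60 min at RT.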
# % is scaled to controls: 0 for no effect and ±100 for the full control effect.
# Chain of Phosphatidylinositol 5-phosphate 4-kinase type-2 alpha (Homo sapiens) (P48426 whole entry, looked up): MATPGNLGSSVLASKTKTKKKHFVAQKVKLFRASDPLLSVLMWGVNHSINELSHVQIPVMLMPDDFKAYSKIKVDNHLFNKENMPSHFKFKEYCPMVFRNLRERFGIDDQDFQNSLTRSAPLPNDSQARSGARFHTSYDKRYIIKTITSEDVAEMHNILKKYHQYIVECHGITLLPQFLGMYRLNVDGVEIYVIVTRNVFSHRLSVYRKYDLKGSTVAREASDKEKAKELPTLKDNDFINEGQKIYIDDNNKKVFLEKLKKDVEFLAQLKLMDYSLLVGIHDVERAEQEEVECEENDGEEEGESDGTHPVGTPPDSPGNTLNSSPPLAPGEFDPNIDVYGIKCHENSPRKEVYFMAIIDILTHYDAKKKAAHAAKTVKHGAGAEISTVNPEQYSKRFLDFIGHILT
row,SMILES,max response
1,COc1ccc(C(C#N)=C2C=CC(=NO)c3ccccc32)cc1,-8.83%
2,COc1cc(NC(=O)c2cc(-c3ccc(F)cc3OC(C)C)n[nH]2)cc(OC)c1OC,-6.5%
3,CN1CCN(C(=O)c2ccc(-c3cc4nc(NCc5cccnc5)n(C)c(=O)c4s3)cc2)CC1,2.18%
4,Fc1cccc(Cc2c(-c3ccc(Cl)cc3)nc3ccc(Cl)cn23)c1,1.89%
5,N#CC1=C(N)Oc2[nH]c(=S)[nH]c(=O)c2C12C(=O)Nc1ccccc12 (stereo unspecified),-89.2% (active)
6,CC(C)C[C@H]1CNC(=O)C(=O)N1C[C@H]1CCCN1C[C@H](Cc1ccc(O)cc1)N1C[C@H](CC(C)C)N(CC2CCCCCC2)C(=O)C1=O,-0.421%
7,COc1ccccc1CNc1nc(Nc2ccccc2Cl)c2sccc2n1,-3.83%
8,CC(C)C[C@H]1CNC(=O)C(=O)N1C[C@@H]1CCCN1C[C@H](Cc1ccccc1)N1C[C@H](CC(C)C)N(CC2CCCCCC2)C(=O)C1=O,-0.689%
9,Cc1sc2nc(CSCC(=O)NC3CCCCC3)[nH]c(=O)c2c1C,-13.2%
10,N#CCc1c(C#N)c(N)nc(N2CCCC2)c1C#N,-5.04%
11,O=C(/C=C/[C@H]1O[C@@H](n2ccc(=O)[nH]c2=O)[C@H](O)[C@@H]1O)NCc1ccccn1,2%
12,C[C@H]1NS(=O)(=O)c2cc(Cl)ccc2O[C@@H]1c1ccccc1,4.12%
13,Cc1ccc([C@H]2N[C@]3(CCCN(CC4CCCCC4)C3=O)[C@H]3C(=O)N(Cc4ccccc4)C(=O)[C@@H]23)cc1,-7.84%
14,CCOc1cccc(/C=N/NC(=S)NCCN2CCOCC2)c1O,-0.183%
15,COc1cc(/C=C2\C(=N)N3N=C(CC(=O)N4CCOCC4)SC3=NC2=O)cc(OC)c1OC,1.99%
16,Cc1ccc(-c2c[n+](=O)c3c(n2[O-])CCC3)cc1,3.26%
17,CCc1nc2c(OCCC3CCCCC3)cccn2c1N(C)C(=O)c1ccco1,-1.87%
18,CC(=O)OCC(C)n1c(=O)c2ccccc2n1C(C)=O (stereo unspecified),-0.324%
19,CC(=O)Nc1cc(-c2ccc(N3CCN(C)CC3)cc2)cn2c(-c3cccc(C(=O)N(C)C)c3)cnc12,4.25%
20,COc1ccc(OCCCC(=O)Nc2nnc(C3CCCO3)s2)cc1 (stereo unspecified),-53% (active)
21,CN(C)c1cccc(NC(=O)c2ccc(-c3ccc(F)c(F)c3)c3ccoc23)c1,2.45%

row,SMILES,max response
1,Cc1ccc(NC(=O)Cn2sc3ccccc3c2=O)cc1,-87% (active)
2,Cc1ccc(S(=O)(=O)NCCSc2ccccc2)cc1[N+](=O)[O-],-4.48%
3,Cc1c(C(=O)NCc2ccc(C#N)cc2)sc(=O)n1Cc1ccc(C(=O)N(C)C)cc1,-1.71%
4,CSc1nnc(SCc2nc3sc(C(=O)O)c(C)c3c(=O)[nH]2)s1,-79.5% (active)
5,Cc1ccc(C2=N/C(=C\c3ccc(OS(=O)(=O)c4ccc(C)cc4)cc3)C(=O)O2)cc1,-1.18%
6,COc1ccc(C)cc1-n1nnnc1SCc1nc2ccccc2c(=O)[nH]1,-6.87%
7,Cc1cc(=O)n2[nH]c(-c3sccc3-n3c(C)ccc3C)cc2n1,-57.4% (active)
8,CC(C)(C)c1nnc2sc(SCC(O)=C(C#N)c3nc4ccccc4[nH]3)nn2c1=O,-56.5% (active)
9,CC(=O)c1sc2nc(SCC(=O)N3CCCCC3)[nH]c(=O)c2c1C,-59.2% (active)
10,CCOC(=O)c1cc2c(=O)[nH]c(C(Cl)(Cl)Cl)nc2o1,-59.5% (active)
11,COc1cc(/C=N/NC(=O)c2cc(C)n(-c3ccc(F)cc3)c2C)cc(OC)c1O,-10.7%
12,COc1cc2c(=O)n(C)c3ccccc3c2cc1OC,1.08%
13,Cc1ccc(-c2ccc(CN3C(C)C(=O)N(Cc4cn(CCC5OCCCO5)nn4)CCS3(=O)=O)cc2)cc1 (stereo unspecified),-1.32%
14,Cc1cc(C(=O)N2CCCC2(C)C(=O)O)c(C)o1 (stereo unspecified),-1.39%
15,COc1ccc(-n2nnnc2-c2nc3ccccc3s2)cc1,11.9%
16,COc1cc(C=C(OC(C)=O)c2ccc3c(c2)OCO3)cc(OC)c1OC,3.06%
17,CN(C(=O)COC(=O)Cc1ccccc1[N+](=O)[O-])C1CCS(=O)(=O)C1 (stereo unspecified),1.78%
18,CCCNC(=O)C1(C)CCCN(Cc2cccc(C(F)(F)F)c2)C1 (stereo unspecified),-5.32%
19,Cc1c(C(=O)N/N=C/c2ccccc2)[nH]c2c([N+](=O)[O-])cccc12,-0.171%
20,C[C@H]1CN([C@@H](C)CO)C(=O)c2cc(C3=CCCCC3)cnc2O[C@@H]1CN(C)C(=O)Cc1ccccc1,-2.83%
